Source: PubChem
NPC1 prom act = activates the NPC1 promoter | Huh7 NPC1 promoter luciferase reporter, 24 h | Potency, µM (series often up to 9.22 µM), inactives show at the top dose activation, actives largely listed as activators | 320,000 tested, 2.4% active | AID 485313; further: % of control where 0% means no effect; nearly all actives have a fitted effect of over 60% in size
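NPC1 promoter–luciferase Huh7 cells; 24 h compound; luminescence.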
ELG1 genotoxic = genotoxicity induction in ELG1-luciferase HEK293T cells | 330,000 tested, 1.3% active | Potency, µM (top dose mostly 46 µM), for the others: at the top dose activity change, positive = activation, most hits filed as activators | HEK293T ELG1-luciferase reporter, luminescence, 16 h; further: % of control where 0% means no effect; nearly all actives have a fitted effect of over 60% in size
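Quantitative HTS format in 1536-well plates. HEK293T ELG1-luciferase reporter cells receive test compound and are incubated 16 hr at 37 °C, 5% CO2; ONE-Glo added, 30 min room temperature, then luminescence read.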
FLuc modulator = inhibits or activates purified firefly luciferase, miR-21 counter-screen | purified FLuc, Km substrates, luminescence inhibition | Potency, µM (doses to about 57.5 µM), inactives show at the highest dose activity change, negative = inhibition, actives largely listed as inhibitors | 360,000 tested, 6.9% active;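 further: plate controls were vehicle for no effect and reference inhibitor for full effect; nearly all actives have a fitted effect of over 55% in size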
Target sequence (P08659 whole entry, looked up): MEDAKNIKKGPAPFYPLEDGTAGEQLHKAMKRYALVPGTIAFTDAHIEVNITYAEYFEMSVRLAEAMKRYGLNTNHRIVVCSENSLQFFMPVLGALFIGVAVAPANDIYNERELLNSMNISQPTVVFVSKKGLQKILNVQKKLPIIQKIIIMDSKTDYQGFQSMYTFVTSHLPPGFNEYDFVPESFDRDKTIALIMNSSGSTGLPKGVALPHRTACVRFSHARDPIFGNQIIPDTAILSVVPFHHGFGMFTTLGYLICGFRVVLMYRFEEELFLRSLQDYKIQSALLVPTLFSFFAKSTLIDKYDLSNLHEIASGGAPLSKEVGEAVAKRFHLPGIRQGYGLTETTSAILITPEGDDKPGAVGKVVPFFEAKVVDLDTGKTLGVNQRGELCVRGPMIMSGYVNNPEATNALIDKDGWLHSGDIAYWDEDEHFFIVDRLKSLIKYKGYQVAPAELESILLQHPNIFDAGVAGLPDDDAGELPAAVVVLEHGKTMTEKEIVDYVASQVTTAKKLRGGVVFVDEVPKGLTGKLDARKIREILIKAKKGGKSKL
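Biochemical qHTS of compounds, final roughly 60 µM downward over six points, against 10 nM purified firefly luciferase using Km concentrations of substrates (10 uM D-luciferin, 10 uM ATP) in Tris acetate pH 7.5 buffer; luminescence output.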
Rab9 promoter act = activators of Rab9 promoter | Huh7 Rab9 promoter-luciferase reporter, luminescence, 24 h | Potency, µM (top dose mostly 9.22 µM), for inactives: top-dose activation, negative = inhibition, usual class: activators | 320,000 tested, 2.8% active; further: % of control where 0% means no effect; nearly all actives have a fitted effect of over 60% in size
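Cell-based reporter: Huh7 stable for Rab9 promoter-driven luciferase, plated in reduced-serum medium with 10% FBS at 1500 cells/well, compound-treated 24 h at 37 °C, luminescence read after 10 min reagent.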
SMN2 splice up = increases expression of the SMN2 splice variant. HEK293 SMN2-luciferase splicing reporter, luminescence, 30-36 h. Potency, µM (doses to about 46.1 µM), inactives show at the highest dose activity change, positive = activation, hits mostly activators. 210,000 tested, 2.8% active; further: % of control where 0% means no effect; nearly all actives have a fitted effect of over 55% in size
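HEK293 cells carry an SMN2 […]–luciferase reporter in which exon 7 inclusion puts luciferase in frame. Cells were plated 10-12 h before compound addition, then incubated 30-36 h at 37C. ONE-Glo luminescence was read; sodium butyrate at 4.5 mM final served as control.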
* hit, by the source's call; ? = inconclusive; . = not tested or not shown; [ ] = dose if it differs, or a comment. In the library only some 7.4% were active in any assay of this set; here they are far more common. The call rests on the fitted dose curve; in most records, active means well fitted curve in the direction sought with a large enough effect; inconclusive means small, poorly fitted or top-dose-only effect, or another doubt; inactive means no such curve, though single readings can be large; an effect the other way counts as inactive or inconclusive. Potency means the concentration at half of the fitted maximal effect.

SMILES	NPC1 prom act	ELG1 genotoxic	FLuc modulator	Rab9 promoter act	SMN2 splice up
Cc1cc(NC(=O)c2cccc(Cl)c2)n[nH]1	2.82µM*	?	19µM*	2.51µM*	.
COc1ccc(/C=C2\CCn3c2nc2cc(C(=O)O)ccc2c3=O)cc1OC	-2.9%	1.4%	-3.8%	-33.7%	.
Cc1cccc2c(=O)cc(CSc3ccccc3NC(=O)c3cccc(F)c3)[nH]c12	.	.	0.9%	.	.
CCOC(=O)N1CCC(N2Cc3cccc(C(=O)Nc4ccc(F)cc4)c3C2=O)CC1	-6.7%	-0.1%	-3.3%	-3.1%	-20.8%
CC(C)c1ccc(NC(=O)COC(=O)CSc2nnc(N)s2)cc1	-0.4%	-0.3%	15.1µM*	3.4%	2.0%
COCCN1Cc2cccc(C(=O)Nc3cccc(OC)c3)c2C1=O	-0.9%	2.4%	-16.4%	9.7%	-31.9%
CN1CCN(C(=S)c2ccc(-c3cccc(Cl)c3Cl)o2)CC1	?	?	4.78µM*	?	.
O=c1nc(N/N=C/C=C/c2ccccc2)cn[nH]1	0.501µM*	2.06µM*	4.78µM*	0.355µM*	.
CCC(Oc1ccccc1OC)C(=O)Nc1ccc2c(c1)OCCO2 (stereo unspecified)	-2.1%	10.3%	-10.1%	-2.2%	.
CCOc1cccc(-c2c(C(=O)N/N=C/c3cccs3)nnn2-c2nonc2N)c1	8.0%	-0.3%	-9.7%	9.9%	.
CCOC(=O)c1c(C)c(-c2ccccc2)n(CC(=O)Nc2cc(C)cc(C)c2)c1C	.	.	4.5%	.	3.7%
O=C(/C=C/c1ccco1)Nc1cccc(S(=O)(=O)N2CCOCC2)c1	11.7%	0.7%	16.9µM*	?	16.4%
N#CCCNS(=O)(=O)c1ccc(C(=O)OCCCOC(=O)c2ccc(S(=O)(=O)NCCC#N)cc2)cc1	16.3%	-12.4%	1.2µM*	11.4%	.
O=C(Nc1cc2ccc(O)cc2oc1=O)c1ccccc1	.	.	5.36µM*	.	.
CCOC(=O)c1[nH]c2ccc(OC)cc2c1C	?	?	13.5µM*	?	4.0%
CC12CCC(=O)N1C(C(=O)NCCN1C(=O)S/C(=C\c3ccccc3Cl)C1=O)CS2 (stereo unspecified)	-2.6%	-0.1%	?	4.3%	.
C(=C\c1ccccc1)/C=N/Nc1nncc(-c2ccccc2)n1	-2.5%	0.3%	2.8%	-4.7%	-10.9%
COc1ccc(-c2cc(C(=O)N/N=C/c3cccnc3)c3ccccc3n2)cc1	2.9%	3.2%	1.07µM*	23.6%	.
CC(=O)c1cnc2cc(-c3ccccc3)nn2c1C	2.51µM*	2.24µM*	2.39µM*	1.41µM*	15.8µM*
COC(=O)c1ccccc1S(=O)(=O)N1CCc2nc(COc3ccccc3)c3c(c2C1)CO[C@@H](C)C3	.	.	.	.	-7.0%[9.22 µM]
Cc1ccc(CSc2ncnc3c2cnn3-c2ccccc2)cc1	2.1%	3.7%	-19.9%	7.2%	-21.8%
CC(C)(C)OC(=O)COc1ccc(/C=N/NC(=O)CN2CCCCC2)cc1	1.58µM*	?	2.2%	1.12µM*	.
CC(=O)c1cccc(NC(=S)NC(=O)c2cncc(Br)c2)c1	2.51µM*	10.2%	?	?	.
O=C(NCCO)c1ccc2nc(-c3ccco3)c(-c3ccco3)nc2c1	1.0%	-9.1%	15.1µM*	17.8%	1.8%
COc1c(O)cc2c(c1O)C(=O)CC(c1ccccc1)O2 (stereo unspecified)	?	?	9.53µM*	?	.
SMILES	NPC1 prom act	ELG1 genotoxic	FLuc modulator	Rab9 promoter act	SMN2 splice up
Cc1[nH]n(-c2ccc(F)cc2)c(=O)c1/C=N/c1sc2c(c1C#N)CCCC2	0.9%	-5.1%	13.5µM*	0.2%	-22.5%
C(=N\Nc1nc(-c2ccccc2)cs1)/c1ccncc1	3.16µM*	5.6%	10.7µM*	?	.
O=C(/C=C/c1ccco1)Nc1ccc2nn(-c3ccccc3)nc2c1	21.8%	1.4%	-17.7%	?	15.7%
COCc1ccc(C(=O)N2CCCC(Nc3ccc(C(C)C)cc3)C2)o1 (stereo unspecified)	-5.2%	-12.5%	3.5%	10.4%	.
COc1ccc(C(=O)Nc2ccc(NC(=O)c3ccco3)cc2)cc1	0.5%	?	-8.9%	10.7%	.
COc1ccccc1CNC(=O)c1ccc(-c2nc(CS(=O)(=O)c3ccc(C)cc3)c(C)o2)cc1	.	.	-4.2%	.	.
COc1cccc(C(=O)Nc2cc(C(F)(F)F)ccc2Cl)c1	1.5%	-0.6%	?	1.3%	-14.2%
COc1ccc(-c2noc(Cc3cccs3)n2)cc1	?	?	5.36µM*	2.82µM*	17.2%
CC(=O)O[C@H]1C[C@H]2CC[C@@H]3[C@@H](CC[C@]4(C)[C@H](OC(C)=O)[C@H]([N+]5(C)CCCCC5)C[C@@H]34)[C@]2(C)C[C@H]1[N+]1(C)CCCCC1	.	.	.	.	-12.2%[20.6 µM]
CCn1c(=S)sc2c(=O)n(CC(=O)NCCCc3ccccc3)c(C)nc21	-0.1%	-1.7%	2.4%	-2.4%	.
CCN1c2ccccc2-c2nc3ccccc3n2C1c1cccs1 (stereo unspecified)	-1.9%	-0.8%	-2.8%	-3.8%	-12.2%
CCN(CC)S(=O)(=O)c1ccc(N2CCOCC2)c(NC(=O)c2ccc(F)cc2)c1	-1.9%	-8.5%	-0.2%	-1.4%	8.8%
O/N=C/c1ccn(-c2ccc(Br)cc2)c1	24.5%	-0.6%	23.9µM*	14.1%	9.5%
O=S(=O)(Nc1ccc(-c2nc3cccnc3s2)cc1)c1ccc(Cl)s1	?	8.2µM*	19µM*	?	12.6µM*
COc1ccc(NC(=O)CCNS(=O)(=O)c2ccc3c(c2)CCCC(=O)N3)cc1	.	.	-6.0%	.	.
COc1ccc(Cn2c(=O)[nH]c3cc(C(=O)NCCC(C)C)ccc3c2=O)cc1	.	.	2.1%	.	4.2%
COc1ccc(C2C=C(c3ccc(F)cc3)NC(=S)N2)cc1OC (stereo unspecified)	-8.8%	0.1%	-0.1%	-24.7%	-33.5%
Cc1ccc(C)c(-c2nc3ccc(N)cc3[nH]2)c1	-2.6%	?	?	-1.3%	15.6%
CCNc1ccc(-c2nc(-c3ccncc3)no2)cc1[N+](=O)[O-]	.	.	-11.9%	.	.
COc1ccc(-n2nc(C(=O)NCC(=O)N3CCN(c4ccccc4)CC3)c3ccccc3c2=O)c(OC)c1	?	0.0%	0.536µM*	?	.
COc1ccccc1C(=O)NNC(=O)c1ccncc1	10.4%	7.4%	-16.4%	12.9%	-9.8%
CCCCn1c(N)c(N(CCOC)C(=O)CSc2nnc(-c3ccc(F)cc3)n2N)c(=O)[nH]c1=O	-2.3%	0.1%	1.4%	2.6%	.
CN(C)CC(C)(C)CNS(=O)(=O)c1ccc(OC(F)(F)F)cc1	-4.8%	2.0%	-1.4%	-1.4%	6.3%
